Laboratory results: PubChem BioAssay (NCATS)
“And” between values parts separate entries of the source, which are not always exact repeats. Equal entries are not always repeated. Records with an inconclusive call do not appear. A call without a number means that no potency is given here. Unmarked numbers belong to inactive results. The source made the active and inactive calls. Unless noted, calls come from the whole dose curve; as a rule, active = well fitted curve in the direction sought with a large enough effect; inconclusive = small, poorly fitted or top-dose-only effect, or another doubt; inactive = no such curve, though single readings can be large; an effect the other way counts as inactive or inconclusive.

Columns and labels:
[1] = target: Cellular tumor antigen p53 (Homo sapiens) (UniProt P04637); experiment: Primary qHTS for small molecule compounds that upregulate eGFP-tagged delta133p53alpha (in N-terminal) cells. (AID 2060322); settings: NCI-H358 eGFP-delta133p53alpha fluorescence, 24 h; activation: stronger effect = higher value;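 note: cells pre-induced with doxycycline then dosed without doxycycline; series mostly up to about 56 µM; nearly all actives have a fitted effect of over 75% in size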
How it was run: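 NCI-H358 cells pre-induced 24 h with 10 ng/ml doxycycline for eGFP-delta133p53alpha, plated dox-free and exposed 24 h at 37C to titrated compounds. Fixed, Hoechst-stained; gated GFP peak intensity by laser scanning cytometry, normalized to DMSO (0%) and 57.5 uM 5-azacytidine (100%).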

[2] = target: Cellular tumor antigen p53 (Homo sapiens) (UniProt P04637); experiment: Primary qHTS for small molecule compounds that upregulate eGFP-tagged delta133p53alpha (in C-terminal) cells. (AID 2060324); note: potency is the fitted concentration of half-maximal effect
How it was run: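 Doxycycline (100 ng/ml, 24 h) first induced the eGFP fusion in NCI-H358 C-terminal-tag cells. Washed-out cells then received titrated compounds for 24 h at 37 °C before paraformaldehyde fixation, Hoechst staining and cytometric GFP quantification.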

[3] = target: Retinaldehyde dehydrogenase 3 (Homo sapiens) (UniProt P47895); experiment: qHTS for Inhibitors of the Aldehyde Dehydrogenase Family (ALDH1A3) Validation screen (AID 2061312); note: nearly all actives have a fitted effect of over 45% in size
[4] = target: Aldehyde dehydrogenase, mitochondrial (Homo sapiens) (UniProt P05091); experiment: qHTS for Inhibitors of the Aldehyde Dehydrogenase Family (ALDH2) Validation screens (AID 2061302; active = well fitted inhibition curve with a large enough effect; title and protocol of this record describe different tests)
[5] = BET inhibitor-based combinations targeting novel dependencies in MECOM-rearranged (r) AML: SET-2 cell line (AID 2202231); settings: SET-2 AML cells viability, CellTiter-Glo luminescence, 48 h; viability: stronger effect = lower value, concentration not given here; note: nearly all actives have a fitted effect of over 35% in size; note: potency is the fitted concentration of half-maximal effect
How it was run: (§1)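 500 cells/well; 11-pt dose curve; 48 h, standard incubator; CellTiter-Glo luminescence after 15 min RT; DMSO/empty-well normalization; AUC plus Z-AUC (mean-centered within each line).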

[6] = BET inhibitor-based combinations targeting novel dependencies in MECOM-rearranged (r) AML: OCI-AML3 cell line (AID 2202232); settings: Potency: OCI-AML3 viability; note: nearly all actives have a fitted effect of over 35% in size; note: potency is the fitted concentration of half-maximal effect
How it was run: as §1

[7] = BET inhibitor-based combinations targeting novel dependencies in MECOM-rearranged (r) AML: MV-4-11 cell line (AID 2202233); note: nearly all actives have a fitted effect of over 45% in size; note: potency is the fitted concentration of half-maximal effect
How it was run: (§2)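 Cells were plated at 500 per well and exposed to each drug across an 11-point dose range for 48 hr at standard incubator conditions. Viability was read by CellTiter-Glo luminescence, and activity was expressed as AUC and per-cell-line Z-transformed AUC.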

[8] = BET inhibitor-based combinations targeting novel dependencies in MECOM-rearranged (r) AML: UCSD-AML1 cell line (AID 2202235); note: nearly all actives have a fitted effect of over 40% in size; note: potency is the fitted concentration of half-maximal effect
How it was run: as §2

[9] = qHTS for Inhibitors of the Aldehyde Dehydrogenase Family (ALDH1A2, ALDH1A3, ALDH2, ALDH3A1) (AID 2061307); note: nearly all actives have a fitted effect of over 50% in size; for potency: test system not described further here; potency is the fitted concentration of half-maximal effect
[10] = target: Retinaldehyde dehydrogenase 3 (Homo sapiens) (UniProt P47895); experiment: qHTS for Inhibitors of the Aldehyde Dehydrogenase Family (ALDH1A3) Confirmatory screens (AID 2061311); note: potency is the fitted concentration of half-maximal effect; nearly all actives have a fitted effect of over 60% in size
[11] = target: Retinal dehydrogenase 2 (Homo sapiens) (UniProt O94788); experiment: qHTS for Inhibitors of the Aldehyde Dehydrogenase Family (ALDH1A2) Confirmation screens (AID 2061314); note: nearly all actives have a fitted effect of over 65% in size; note: potency is the fitted concentration of half-maximal effect
[12] = target: Aldehyde dehydrogenase 1A1 (Homo sapiens) (UniProt P00352); experiment: qHTS for Inhibitors of the Aldehyde Dehydrogenase Family (ALDH1A1) Confirmatory screens (AID 2061316); note: potency is the fitted concentration of half-maximal effect; nearly all actives have a fitted effect of over 65% in size
[13] = BET inhibitor-based combinations targeting novel dependencies in MECOM-rearranged (r) AML: AML-191 cell line (AID 2202236; note: nearly all actives have a fitted effect of over 35% in size; note: potency is the fitted concentration of half-maximal effect)
How it was run: as §1

[14] = BET inhibitor-based combinations targeting novel dependencies in MECOM-rearranged (r) AML: AML-194 cell line (AID 2202237; note: nearly all actives have a fitted effect of over 40% in size)
How it was run: as §1

[15] = BET inhibitor-based combinations targeting novel dependencies in MECOM-rearranged (r) AML: HNT-34 cell line (AID 2202234); note: nearly all actives have a fitted effect of over 35% in size
How it was run: as §2

Cellular tumor antigen p53 (Homo sapiens), sequence (P04637 whole entry, looked up, the tested form may be a part): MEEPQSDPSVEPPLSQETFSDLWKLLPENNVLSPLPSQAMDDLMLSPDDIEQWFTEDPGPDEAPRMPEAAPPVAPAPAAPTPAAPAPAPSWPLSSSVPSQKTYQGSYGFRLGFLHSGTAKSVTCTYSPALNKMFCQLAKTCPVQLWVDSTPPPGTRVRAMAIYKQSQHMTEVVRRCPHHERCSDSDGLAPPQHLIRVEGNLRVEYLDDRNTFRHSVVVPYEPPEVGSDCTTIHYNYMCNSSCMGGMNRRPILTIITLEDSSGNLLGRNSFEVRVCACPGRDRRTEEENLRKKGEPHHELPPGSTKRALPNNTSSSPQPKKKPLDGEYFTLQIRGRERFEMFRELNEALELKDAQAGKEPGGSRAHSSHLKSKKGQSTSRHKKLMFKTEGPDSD

Question: Which results are given for `COc1ccc(NC(=O)/C=C/c2ccc(Cl)cc2)cc1`?
Answer: activation [1]: -18.7%; Potency [2]: inactive; Potency [3]: inactive

Question: Which results are given for `c1ccc(CN2CCC3(CCCc4ccccc43)CC2)cc1`?
Answer: activation [1]: -56.7%; Potency [4]: inactive

Question: With `OCc1ccc(-c2nn(Cc3ccccc3)c3ccccc23)o1` as the compound, how does the activation [1] read?
Answer: Its activation is -12.3% and 3.48%.

Question: And the Potency [2]?
Answer: The Potency was “inactive”.

Question: What about the Potency [5] of the same compound?
Answer: The Potency was 16.6 µM (active).

Question: And the Potency [6]?
Answer: Its Potency is 23.5 µM (active).

Question: And the Potency [7]?
Answer: The Potency was 5.9 µM (active).

Question: And the Potency [8]?
Answer: Its Potency is 20.9 µM (active).

Question: Which activation [1] does the source give for `COc1cc(/C=C(\C#N)C(=O)c2ccc(O)c(O)c2)cc(I)c1O` here?
Answer: The activation was 0.259%.

Question: And the Potency [2]?
Answer: The Potency was 16.9 µM (active).

Question: And the Potency [9]?
Answer: Its Potency is 4 µM (active).

Question: And the Potency [10]?
Answer: Its Potency is 8.96 µM (active).

Question: What about the Potency [11] of the same compound?
Answer: Its Potency is 12.7 µM (active).

Question: What does the source list for `CCn1cc(C(=O)O)c(=O)c2cc3c(cc21)OCO3`?
Answer: activation [1]: 2.82% and -18.3%; Potency [2]: inactive; Potency [3]: inactive

Question: With `O=C1NC(=O)C(c2ccccc2[N+](=O)[O-])=C1Nc1ccc(O)c(Cl)c1` as the compound, how does the activation [1] read?
Answer: Its activation is -20.1% and -30.9%.

Question: What about the Potency [2] of the same compound?
Answer: Its Potency is “inactive”.

Question: What about the Potency [7] of the same compound?
Answer: The Potency was 20.9 µM (active).

Question: Which activation [1] does the source give for `O=C1NC(=O)/C(=C/c2ccc(-c3ccc(F)cc3O)o2)S1` here?
Answer: The activation was -29.7%.

Question: What about the Potency [4] of the same compound?
Answer: Its Potency is “inactive”.

Question: For `CCCCS(=N)(=O)CC[C@H](N)C(=O)O` (stereo not given in full), which activation [1] is on record?
Answer: Its activation is -3.27%.

Question: And the Potency [2]?
Answer: The Potency was “inactive”.

Question: And the Potency [3]?
Answer: The Potency was “inactive”.

Question: For `O=C1Cc2c([nH]c3ccc(Br)cc23)-c2ccccc2N1`, which activation [1] is on record?
Answer: Its activation is -51%.

Question: And the Potency [4]?
Answer: The Potency was “inactive”.

Question: What does the source list for `CCCC[C@@]1(C2CCCC2)Cc2cc(OCC(=O)O)c(Cl)c(Cl)c2C1=O`?
Answer: activation [1]: -7.36%; Potency [4]: inactive

Question: What does the source list for `C=Cc1c(C)c2cc3[nH]c(cc4nc(cc5nc(cc1[nH]2)C(C)=C5CCC(=O)O)C(CCC(=O)O)=C4C)c(C)c3C=C`?
Answer: activation [1]: -11.7% and -48.8%; Potency [2]: inactive; Potency [9]: 10.1 µM (active); Potency [10]: 25.2 µM (active); Potency [3]: inactive; Potency [12]: 12.7 µM (active)

Question: What does the source list for `O=C1c2ccccc2C(=O)c2c(NCCc3ccc(O)cc3)ccc(NCCc3ccc(O)cc3)c21`?
Answer: activation [1]: -13.7%; Potency [4]: inactive

Question: With `O=C1c2c(O)cc(O)cc2OC(c2ccc(O)c(O)c2)C1O` (stereo not given) as the compound, how does the activation [1] read?
Answer: The activation was 31.8% and -16.9%.

Question: What about the Potency [2] of the same compound?
Answer: Its Potency is “inactive”.

Question: And the Potency [3]?
Answer: Its Potency is “inactive”.

Question: And the Potency [6]?
Answer: Its Potency is 23.5 µM (active).

Question: What about the Potency [7] of the same compound?
Answer: Its Potency is 18.6 µM (active).

Question: And the outcome [8]?
Answer: The outcome was “inactive”.

Question: What does the source list for `O=c1ccc2ccc(O)c(O)c2o1`?
Answer: activation [1]: 0.546% and -34.3%; Potency [2]: inactive; Potency [10]: 8.96 µM (active); Potency [11]: inactive

Question: For `CCC1(O)CC2CN(CCc3c([nH]c4ccccc34)[C@@](C(=O)OC)(c3cc4c(cc3OC)N(C=O)C3[C@]45CCN4CC=C[C@@](CC)([C@@H](OC(C)=O)[C@]3(O)C(=O)OC)[C@H]45)C2)C1` (stereo not given in full), which activation [1] is on record?
Answer: Its activation is 32.1%.

Question: And the Potency [4]?
Answer: Its Potency is “inactive”.

Question: With `O=C(Nc1cccc(C(=O)Nc2ccc(S(=O)(=O)O)c3cc(S(=O)(=O)O)cc(S(=O)(=O)O)c23)c1)Nc1cccc(C(=O)Nc2ccc(S(=O)(=O)O)c3cc(S(=O)(=O)O)cc(S(=O)(=O)O)c23)c1` as the compound, how does the activation [1] read?
Answer: The activation was -8.79%.

Question: And the Potency [2]?
Answer: Its Potency is “inactive”.

Question: What about the Potency [3] of the same compound?
Answer: Its Potency is “inactive”.

Question: Which results are given for `Cn1ncc(S(=O)(=O)Cc2ccccc2)c(Br)c1=O`?
Answer: activation [1]: -32.8%; Potency [2]: inactive; Potency [9]: inactive

Question: For `NC(=O)C1=CN(C2OC(COP(=O)(O)OP(=O)(O)OC[C@H]3O[C@@H](n4cnc5c(N)ncnc54)[C@H](OP(=O)(O)O)[C@@H]3O)C(O)C2O)C=CC1` (stereo not given in full), which activation [1] is on record?
Answer: The activation was -2.48%.

Question: And the Potency [2]?
Answer: Its Potency is “inactive”.

Question: What about the Potency [3] of the same compound?
Answer: The Potency was “inactive”.

Question: What does the source list for `NS(=O)(=O)c1cccc2c1c([N+](=O)[O-])cc1nc(O)c(O)nc12`?
Answer: activation [1]: -8.06%; Potency [2]: inactive; Potency [3]: inactive; Potency [11]: 25.2 µM (active); Potency [12]: 12.7 µM (active)

Question: With `CC1=C(/C=C/C(C)=C/C=C/C(C)=C\C(=O)O)C(C)(C)CCC1` as the compound, how does the activation [1] read?
Answer: The activation was -30.1%.

Question: And the Potency [2]?
Answer: The Potency was “inactive”.

Question: And the viability [5]?
Answer: Its viability is 102%.

Question: And the Potency [6]?
Answer: Its Potency is 0.742 µM (active).

Question: And the Potency [8]?
Answer: Its Potency is “inactive”.

Question: What about the Potency [13] of the same compound?
Answer: Its Potency is 5.25 µM (active).

Question: And the Potency [14]?
Answer: Its Potency is “inactive”.

Question: For `N#CC(=C(\N)Sc1ccccc1N)/C(C#N)=C(/N)Sc1ccccc1N`, which activation [1] is on record?
Answer: Its activation is -29.9%.

Question: What about the Potency [4] of the same compound?
Answer: The Potency was “inactive”.

Question: What does the source list for `CC1(C)NC(=O)N(c2ccc([N+](=O)[O-])c(C(F)(F)F)c2)C1=O`?
Answer: activation [1]: -8.47% and -2.88% and -17.8%; Potency [2]: inactive; Potency [3]: inactive; Potency [6]: inactive; Potency [7]: inactive; Potency [15]: inactive; Potency [8]: inactive; Potency [13]: inactive

Question: Which results are given for `O=C(O)Cc1ccc(O)c(O)c1`?
Answer: activation [1]: 10.9%; Potency [2]: inactive; Potency [9]: inactive; Potency [12]: 14.2 µM (active)

Question: Which activation [1] does the source give for `CC(C)(C)c1cc(/C=C(\C#N)C(N)=S)cc(C(C)(C)C)c1O` here?
Answer: The activation was 0.225%.

Question: What about the Potency [4] of the same compound?
Answer: The Potency was “inactive”.

Question: With `CN1CCc2cccc3c2C1Cc1ccc(O)c(O)c1-3` (stereo not given) as the compound, how does the activation [1] read?
Answer: Its activation is 49.9%.

Question: What about the Potency [4] of the same compound?
Answer: The Potency was “inactive”.

Question: Which activation [1] does the source give for `N#C/C(=C\c1ccc(-c2cc(Cl)ccc2Cl)o1)C(=O)Nc1cccc2ncccc12` here?
Answer: Its activation is -37.8%.

Question: What about the Potency [4] of the same compound?
Answer: The Potency was “inactive”.

Question: For `CCCCCCCC/C=C\CCCCCCCC(=O)NCc1ccc(O)c(OC)c1`, which activation [1] is on record?
Answer: Its activation is -13% and -42.7%.

Question: And the Potency [2]?
Answer: The Potency was “inactive”.

Question: And the Potency [3]?
Answer: Its Potency is “inactive”.

Question: Which activation [1] does the source give for `Cc1[nH]c(=O)c(C#N)cc1-c1ccc2nccn2c1` here?
Answer: Its activation is -19.2% and 47.5% and 13.7%.

Question: And the Potency [2]?
Answer: Its Potency is 30.1 µM (active).

Question: And the viability [5]?
Answer: Its viability is 118%.

Question: And the Potency [15]?
Answer: Its Potency is “inactive”.

Question: What about the Potency [8] of the same compound?
Answer: Its Potency is “inactive”.

Question: And the Potency [13]?
Answer: The Potency was “inactive”.

Question: And the Potency [14]?
Answer: The Potency was “inactive”.

Question: Which activation [1] does the source give for `NNCCc1ccccc1` here?
Answer: Its activation is 11.9% and 3.32% and -5.28%.

Question: And the Potency [2]?
Answer: Its Potency is “inactive”.

Question: And the viability [5]?
Answer: The viability was 108%.

Question: What about the Potency [6] of the same compound?
Answer: The Potency was 7.42 µM (active).

Question: What about the Potency [7] of the same compound?
Answer: Its Potency is “inactive”.

Question: And the Potency [15]?
Answer: Its Potency is “inactive”.

Question: What about the Potency [8] of the same compound?
Answer: Its Potency is “inactive”.

Question: What about the Potency [14] of the same compound?
Answer: The Potency was “inactive”.
